Common to all, as to experiment: log2 fold change, soluble protein after heating vs DMSO (PISA); higher = thermal stabilisation; K562 lysate, 10 uM; active = over 0.2 and 3.5 SD of the protein, either way, in both replicates (recomputed)
Compound in assay [1]: NCC(=O)Nc1ccc(-n2nc(C(F)(F)F)cc2-c2ccc3c(ccc4ccccc43)c2)cc1
The method, boiled down:
(§1)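 Thermal stability, expressed as log-two fold change relative to solvent controls, is given from duplicates. Crude K562 extract in PBS pH 7.4 with 1 mM MgCl2, at 1 mg/mL protein, was treated with 10 μM compound for 30 min and heated in aliquots for 3 min across 48°C-58°C. After pooling, adjustment to 0.5% NP-40 at 4°C and centrifugation at 21,000xg for 90 min, supernatant protein was measured by TMTpro 16plex LC-MS/MS with channel sums equalised.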

Compound in the next assay: O=C(CCCCCCC(=O)Nc1ccccc1)NO [vorinostat]
The method, boiled down: as §1

Compound in a further assay: O=C(O)c1ccc2c(c1)nc(Nc1cccc(Cl)c1)c1ccncc12 [silmitasertib]
The method, boiled down:
as §1

Compound in assay [2]: O=C1NC(=O)C(c2cnc3ccccn23)=C1c1cn2c3c(cc(F)cc13)CN(C(=O)N1CCCCC1)CC2
The method, boiled down:
as §1

Compound in a further assay: c1cn2cc(-c3ccc4cn[nH]c4c3)nc(Nc3ccc(N4CCOCC4)cc3)c2n1 [entospletinib]
The method in brief:
as §1

Targets with a hit are over-represented here; the source holds about 8,800 in all. About 0.5% of all pairs of compound and target were hits. Values without a mark were called inactive.

Data on 26 targets can be found in the supplement of paper PMC10849652.

UniProt Q9BXP5, sequence (Q9BXP5 whole entry, looked up): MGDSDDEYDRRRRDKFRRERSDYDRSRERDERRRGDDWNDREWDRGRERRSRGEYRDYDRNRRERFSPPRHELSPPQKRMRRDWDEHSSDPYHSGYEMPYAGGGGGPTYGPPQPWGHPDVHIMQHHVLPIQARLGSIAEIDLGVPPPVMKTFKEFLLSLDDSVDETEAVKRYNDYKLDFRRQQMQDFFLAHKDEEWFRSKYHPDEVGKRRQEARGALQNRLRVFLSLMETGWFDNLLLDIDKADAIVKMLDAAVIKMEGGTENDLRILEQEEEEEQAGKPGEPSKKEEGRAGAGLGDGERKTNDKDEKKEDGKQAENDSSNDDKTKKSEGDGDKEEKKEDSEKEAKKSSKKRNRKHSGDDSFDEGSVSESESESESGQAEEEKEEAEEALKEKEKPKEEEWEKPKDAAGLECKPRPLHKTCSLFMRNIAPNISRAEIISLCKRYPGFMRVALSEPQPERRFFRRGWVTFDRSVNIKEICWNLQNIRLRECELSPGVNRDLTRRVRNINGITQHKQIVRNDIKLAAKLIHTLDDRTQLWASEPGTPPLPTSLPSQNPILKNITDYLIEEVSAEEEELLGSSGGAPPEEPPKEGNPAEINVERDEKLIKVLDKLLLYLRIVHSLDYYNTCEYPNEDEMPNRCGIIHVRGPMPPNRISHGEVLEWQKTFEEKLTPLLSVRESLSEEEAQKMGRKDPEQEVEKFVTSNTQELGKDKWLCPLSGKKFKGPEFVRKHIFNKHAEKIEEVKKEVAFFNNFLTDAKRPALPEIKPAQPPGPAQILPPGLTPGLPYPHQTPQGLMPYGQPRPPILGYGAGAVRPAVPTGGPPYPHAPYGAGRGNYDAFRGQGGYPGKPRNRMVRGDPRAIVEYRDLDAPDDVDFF
UniProt Q8IX90, sequence (Q8IX90 whole entry, looked up): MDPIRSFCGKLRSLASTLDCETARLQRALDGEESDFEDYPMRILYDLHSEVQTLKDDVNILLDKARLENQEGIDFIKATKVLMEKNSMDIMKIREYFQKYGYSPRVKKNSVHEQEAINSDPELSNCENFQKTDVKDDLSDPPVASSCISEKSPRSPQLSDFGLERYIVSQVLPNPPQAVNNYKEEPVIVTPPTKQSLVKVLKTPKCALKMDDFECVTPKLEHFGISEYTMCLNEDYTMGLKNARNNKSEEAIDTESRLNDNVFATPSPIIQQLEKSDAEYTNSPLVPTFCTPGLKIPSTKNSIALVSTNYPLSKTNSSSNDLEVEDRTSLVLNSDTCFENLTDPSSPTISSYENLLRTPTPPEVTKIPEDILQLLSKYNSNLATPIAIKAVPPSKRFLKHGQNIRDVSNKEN
UniProt Q9UQE7, sequence (Q9UQE7 whole entry, looked up): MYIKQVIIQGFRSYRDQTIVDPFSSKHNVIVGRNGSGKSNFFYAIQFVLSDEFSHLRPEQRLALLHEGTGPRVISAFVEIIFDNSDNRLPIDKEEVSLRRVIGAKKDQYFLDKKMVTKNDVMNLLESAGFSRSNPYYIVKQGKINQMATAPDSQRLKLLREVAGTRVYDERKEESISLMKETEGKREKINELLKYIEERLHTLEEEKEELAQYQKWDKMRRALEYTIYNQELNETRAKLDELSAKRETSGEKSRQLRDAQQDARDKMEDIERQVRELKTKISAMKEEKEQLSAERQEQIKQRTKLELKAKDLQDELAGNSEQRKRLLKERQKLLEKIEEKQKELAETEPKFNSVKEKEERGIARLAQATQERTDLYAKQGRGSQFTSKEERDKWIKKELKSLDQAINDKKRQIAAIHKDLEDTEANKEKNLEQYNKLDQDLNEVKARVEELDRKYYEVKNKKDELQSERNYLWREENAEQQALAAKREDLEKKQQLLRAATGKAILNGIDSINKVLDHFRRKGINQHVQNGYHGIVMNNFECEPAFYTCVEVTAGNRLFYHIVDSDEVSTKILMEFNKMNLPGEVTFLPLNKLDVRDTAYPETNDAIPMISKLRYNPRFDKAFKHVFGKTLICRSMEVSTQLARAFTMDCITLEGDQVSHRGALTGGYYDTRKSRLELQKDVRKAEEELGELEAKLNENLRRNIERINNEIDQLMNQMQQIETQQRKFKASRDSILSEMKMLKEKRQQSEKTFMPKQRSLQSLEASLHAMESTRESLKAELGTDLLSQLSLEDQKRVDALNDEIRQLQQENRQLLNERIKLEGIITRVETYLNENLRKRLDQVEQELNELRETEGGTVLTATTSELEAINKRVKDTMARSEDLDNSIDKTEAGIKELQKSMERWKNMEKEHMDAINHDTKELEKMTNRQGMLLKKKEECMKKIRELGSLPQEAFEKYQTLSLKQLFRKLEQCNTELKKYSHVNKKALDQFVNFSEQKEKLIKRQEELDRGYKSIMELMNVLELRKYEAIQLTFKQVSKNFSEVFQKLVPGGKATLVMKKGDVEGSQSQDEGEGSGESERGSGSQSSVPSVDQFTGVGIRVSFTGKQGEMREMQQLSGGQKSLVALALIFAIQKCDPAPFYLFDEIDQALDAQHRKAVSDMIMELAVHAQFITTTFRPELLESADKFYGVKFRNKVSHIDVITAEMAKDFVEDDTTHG
UniProt Q9NTJ3, sequence (Q9NTJ3 whole entry, looked up): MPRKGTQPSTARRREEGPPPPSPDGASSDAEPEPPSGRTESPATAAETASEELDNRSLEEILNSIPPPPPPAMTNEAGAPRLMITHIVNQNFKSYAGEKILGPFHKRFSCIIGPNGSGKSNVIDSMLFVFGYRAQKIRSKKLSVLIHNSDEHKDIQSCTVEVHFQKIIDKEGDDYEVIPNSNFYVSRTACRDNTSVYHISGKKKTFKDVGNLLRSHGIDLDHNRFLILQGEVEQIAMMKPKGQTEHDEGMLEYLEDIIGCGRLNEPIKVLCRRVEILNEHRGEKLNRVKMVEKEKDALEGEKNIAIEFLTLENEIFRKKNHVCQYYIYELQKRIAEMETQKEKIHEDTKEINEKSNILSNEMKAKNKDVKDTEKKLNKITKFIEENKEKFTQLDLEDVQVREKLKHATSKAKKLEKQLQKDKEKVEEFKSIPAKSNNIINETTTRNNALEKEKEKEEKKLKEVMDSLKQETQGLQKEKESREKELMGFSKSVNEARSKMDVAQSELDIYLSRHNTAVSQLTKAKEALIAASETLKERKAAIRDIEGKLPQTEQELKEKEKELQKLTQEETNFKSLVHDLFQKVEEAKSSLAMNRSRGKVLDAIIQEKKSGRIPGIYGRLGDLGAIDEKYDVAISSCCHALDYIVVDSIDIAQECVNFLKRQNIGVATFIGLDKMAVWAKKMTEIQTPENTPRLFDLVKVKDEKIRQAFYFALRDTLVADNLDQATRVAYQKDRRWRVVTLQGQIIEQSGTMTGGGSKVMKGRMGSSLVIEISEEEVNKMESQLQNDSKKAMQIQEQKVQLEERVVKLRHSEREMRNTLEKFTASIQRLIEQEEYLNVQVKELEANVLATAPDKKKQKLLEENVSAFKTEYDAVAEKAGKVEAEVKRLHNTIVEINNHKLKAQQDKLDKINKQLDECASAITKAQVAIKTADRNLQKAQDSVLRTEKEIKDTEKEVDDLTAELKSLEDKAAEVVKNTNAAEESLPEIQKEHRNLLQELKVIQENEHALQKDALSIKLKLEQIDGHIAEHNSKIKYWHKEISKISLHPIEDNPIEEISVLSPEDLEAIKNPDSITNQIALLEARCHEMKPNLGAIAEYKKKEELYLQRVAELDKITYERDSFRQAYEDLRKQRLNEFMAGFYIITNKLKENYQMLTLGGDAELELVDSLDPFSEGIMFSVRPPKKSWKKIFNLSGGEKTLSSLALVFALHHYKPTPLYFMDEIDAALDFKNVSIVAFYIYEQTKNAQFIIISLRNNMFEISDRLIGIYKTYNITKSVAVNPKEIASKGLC
UniProt O43808, sequence (O43808 whole entry, looked up): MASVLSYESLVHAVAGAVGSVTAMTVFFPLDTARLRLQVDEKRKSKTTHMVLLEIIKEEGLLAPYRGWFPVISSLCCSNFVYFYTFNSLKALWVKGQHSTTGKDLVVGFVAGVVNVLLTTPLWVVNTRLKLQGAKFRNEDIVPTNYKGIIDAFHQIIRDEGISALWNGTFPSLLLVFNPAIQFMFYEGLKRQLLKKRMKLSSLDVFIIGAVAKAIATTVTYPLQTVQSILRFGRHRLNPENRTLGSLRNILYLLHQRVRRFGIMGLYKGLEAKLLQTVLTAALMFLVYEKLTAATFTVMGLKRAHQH
UniProt Q13188, sequence (Q13188 whole entry, looked up): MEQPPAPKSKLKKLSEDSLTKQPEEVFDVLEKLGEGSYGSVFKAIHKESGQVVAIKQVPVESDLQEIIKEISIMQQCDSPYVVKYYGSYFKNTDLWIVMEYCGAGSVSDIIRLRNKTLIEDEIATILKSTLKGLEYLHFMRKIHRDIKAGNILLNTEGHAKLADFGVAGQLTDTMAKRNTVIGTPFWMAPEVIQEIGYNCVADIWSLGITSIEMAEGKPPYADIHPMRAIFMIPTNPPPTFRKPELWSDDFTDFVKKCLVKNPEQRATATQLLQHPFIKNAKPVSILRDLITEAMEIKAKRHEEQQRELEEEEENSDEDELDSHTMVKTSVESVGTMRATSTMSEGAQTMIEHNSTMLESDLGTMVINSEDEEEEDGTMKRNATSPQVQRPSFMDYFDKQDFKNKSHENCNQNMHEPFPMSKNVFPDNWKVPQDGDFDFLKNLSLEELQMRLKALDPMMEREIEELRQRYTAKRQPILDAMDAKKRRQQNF
UniProt Q9NYA1, sequence (Q9NYA1 whole entry, looked up): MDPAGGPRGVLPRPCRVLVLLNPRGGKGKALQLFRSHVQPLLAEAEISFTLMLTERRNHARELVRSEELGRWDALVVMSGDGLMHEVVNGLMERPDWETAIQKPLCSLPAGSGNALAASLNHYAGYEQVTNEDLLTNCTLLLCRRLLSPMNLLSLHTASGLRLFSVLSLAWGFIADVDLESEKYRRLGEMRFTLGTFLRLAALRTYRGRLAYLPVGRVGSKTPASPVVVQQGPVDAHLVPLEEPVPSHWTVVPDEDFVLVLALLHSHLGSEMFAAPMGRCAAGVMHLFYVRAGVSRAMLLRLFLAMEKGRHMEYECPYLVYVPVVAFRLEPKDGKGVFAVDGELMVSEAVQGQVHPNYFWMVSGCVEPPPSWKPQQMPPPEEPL

As to TANGO6 (UniProt Q9C0B7), the log2 fold change in assay [1] is 0.007; with vorinostat, -0.389 (active); with silmitasertib it was 0.019; in assay [2], -0.037; with entospletinib, -0.009.

In the case of STOML2 (UniProt Q9UJZ1), the log2 fold change in assay [1] is 0.03; in the assay with vorinostat, 0.129; with silmitasertib it was -0.021; in assay [2], 0.028; with entospletinib it was 0.011.

Take STUB1 (UniProt Q9UNE7): the log2 fold change was -0.012 in assay [1]; -0.33 (active) with vorinostat; 0.015 with silmitasertib; 0.006 in assay [2]; 0.019 with entospletinib.

For the target STAU1 (UniProt O95793), the log2 fold change in assay [1] is 0.045; with vorinostat it was -0.035; with silmitasertib, 0.017; in assay [2], -0.009; in the assay with entospletinib, 0.009.

Consider SKA3 (UniProt Q8IX90), for which the log2 fold change in assay [1] is -0.007; with vorinostat, -0.247 (active); with silmitasertib, 0; in assay [2] it was -0.022; with entospletinib, 0.006.

Regarding TAF6L (UniProt Q9Y6J9), the log2 fold change is -0.022 in assay [1]; -0.086 in the assay with vorinostat; 0.013 in the assay with silmitasertib; -0.033 in assay [2]; -0.08 with entospletinib.

Turning to SRRT (UniProt Q9BXP5), the log2 fold change was -0.036 in assay [1]; -0.373 (active) in the assay with vorinostat; 0.044 with silmitasertib; -0.008 in assay [2]; 0.032 in the assay with entospletinib.

STK3 isoform 2 (UniProt Q13188): the log2 fold change in assay [1] was 0.034; in the assay with vorinostat it was -0.05; with silmitasertib it was 0.022; in assay [2], 0.025; with entospletinib, -0.003.

Regarding SRSF9 (UniProt Q13242), the log2 fold change in assay [1] is -0.182; with vorinostat, -0.113; with silmitasertib, 0.069; in assay [2], -0.035; in the assay with entospletinib it was 0.007.

For the target SMC3 (UniProt Q9UQE7), the log2 fold change in assay [1] is -0.023; in the assay with vorinostat it was 0.06; in the assay with silmitasertib, -0.009; in assay [2], -0.017; with entospletinib it was 0.012.

For SNRPD2 (UniProt P62316), the log2 fold change in assay [1] is 0; with vorinostat, 0.147; with silmitasertib, -0.021; in assay [2], 0.015; in the assay with entospletinib it was 0.001.

Consider SMC4 (UniProt Q9NTJ3), for which the log2 fold change in assay [1] was 0.013; with vorinostat, -0.296 (active); in the assay with silmitasertib it was 0.011; in assay [2] it was -0.015; with entospletinib, 0.009.

STK38 (UniProt Q15208): the log2 fold change in assay [1] is 0.021; in the assay with vorinostat it was -0.424 (active); in the assay with silmitasertib it was 0.16; in assay [2] it was -0.029; with entospletinib it was 0.

Regarding SHCBP1 (UniProt Q8NEM2), the log2 fold change was 0.02 in assay [1]; -0.37 (active) in the assay with vorinostat; 0.04 in the assay with silmitasertib; -0.009 in assay [2]; -0.013 with entospletinib.

On to SOX5 (UniProt P35711), for which the log2 fold change in assay [1] is -0.036; in the assay with vorinostat, -0.014; with silmitasertib, 0.099; in assay [2], -0.027; with entospletinib it was -0.083.

For SPATS2 (UniProt Q86XZ4), the log2 fold change in assay [1] is -0.047; in the assay with vorinostat, -0.507 (active); with silmitasertib, 0.002; in assay [2] it was -0.049; with entospletinib, 0.176.

In the case of SND1 (UniProt Q7KZF4), the log2 fold change in assay [1] is 0.001; with vorinostat, -0.414 (active); with silmitasertib, 0.048; in assay [2], 0.013; in the assay with entospletinib, 0.013.

Regarding SLC25A17 (UniProt O43808), the log2 fold change in assay [1] was 0.021; with vorinostat, 0.015; with silmitasertib it was -0.026; in assay [2] it was -0.033; in the assay with entospletinib it was -0.027.

For the target SOAT1 (UniProt P35610), the log2 fold change is 0.014 in assay [1]; 0.005 in the assay with vorinostat; 0 with silmitasertib; -0.037 in assay [2]; 0.015 with entospletinib.

Take SPHK1 isoform 2 (UniProt Q9NYA1): the log2 fold change in assay [1] is 0.091; in the assay with vorinostat, -0.408; with silmitasertib, 0.089; in assay [2] it was -0.167; with entospletinib, 0.032.

Take SYF2 (UniProt O95926): the log2 fold change is -0.047 in assay [1]; 0.092 with vorinostat; -0.059 with silmitasertib; -0.014 in assay [2]; -0.059 with entospletinib.

For the target SH3GL3 isoform 3 (UniProt Q99963), the log2 fold change in assay [1] was 0.108; in the assay with vorinostat, -0.091; with silmitasertib it was 0.028; in assay [2] it was 0.01; in the assay with entospletinib, 0.01.

For the target SLC26A6 (UniProt Q9BXS9), the log2 fold change is 0.012 in assay [1]; 0.048 with vorinostat; 0.03 in the assay with silmitasertib; 0.021 in assay [2]; -0.111 with entospletinib.

Consider SLC29A2 (UniProt Q14542), for which the log2 fold change in assay [1] was -0.045; in the assay with vorinostat it was 0.139; with silmitasertib, 0.117; in assay [2], 0.031; with entospletinib, -0.06.

On to SLC40A1 (UniProt Q9NP59), for which the log2 fold change in assay [1] was 0.005; with vorinostat, 0.046; with silmitasertib, 0; in assay [2], -0.016; in the assay with entospletinib it was 0.022.

Turning to STARD3 isoform 3 (UniProt Q14849), the log2 fold change is 0.022 in assay [1]; 0.065 in the assay with vorinostat; 0.047 in the assay with silmitasertib; 0.03 in assay [2]; -0.025 with entospletinib.
